This is part of a sample that, as a whole, favours compounds with a hit. Of some 79,000 tested, about 15% had one in any assay. A number with no mark means an inactive call. Calls of active or inactive are those of the source. No stated cut-off is given here; in the data, active means growth inhibition above about 70%; inactive means the rest.

The values below come from PubChem BioAssay (NCI).

The nature of this assay: NCI Yeast Anticancer Drug Screen. Data for the rad50 strain (AID 155).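 Further: 0% = growth of vehicle-only cultures of the same strain.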 The note with it: S. cerevisiae rad50 strain growth inhibition; at 50.0 µM; stronger effect = higher value. The method in brief: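 Compounds were tested on a yeast strain with an engineered DNA damage repair alteration; the reported value is growth inhibition normalised to vehicle treatment.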
In the case of `Cc1ccccc1N1C(=O)C(=O)c2cccc(C)c21`, the growth inhibition is 99.2% (active).
For `Nc1n[nH]c(=O)c2cccnc12`, the growth inhibition was 0.7%.
Under `CCCCNCCCNCCCNC(=O)c1csc(-c2csc(CCNC(=O)C(NC(=O)C(C)C(O)C(C)NC(=O)C(NC(=O)c3nc(C(CC(N)=O)NCC(N)C(N)=O)nc(N)c3C)C(OC3OC(CO)C(O)C(O)C3OC3OC(CO)C(O)C(OC(N)=O)C3O)c3cnc[nH]3)C(C)O)n2)n1` (stereo not given) stands 93% (active).
On to `c1ccc(-c2ccc(-c3cnc(-c4ccc(-c5ccccc5)cc4)o3)cc2)cc1`, for which the growth inhibition was 90.2% (active).
Under `CN(C)C=Nc1ccc2nonc2c1` stands 10.2%; under `COC(=O)C(CCC(=O)Cc1ccccc1)N1C(=O)c2ccccc2C1=O` (stereo not given), 70%.
Under `O=S(=O)(Nc1ccccc1)c1ccccc1CC(O)(c1ccccc1)c1ccccc1` stands 90% (active); under `O=C1OC(=O)C2C=CC=CC12` (stereo not given), 50%; under `CCOC(=O)N/N=C/c1ccc([N+](=O)[O-])o1`, 89.9% (active).
Under `CN=C(N)N/N=C(\C)c1ccc2c(ccc3ccccc32)c1` stands 89.2% (active).
On to `O=C(C(/C=N/C(=S)NCc1ccccc1)=C(/O)c1ccccc1)c1ccccc1`, for which the growth inhibition is 98.8% (active).
On to `Cc1nc(Nc2ccc(Cl)cc2)sc1C(=O)Nc1cccc2c(=O)[nH][nH]c(=O)c12`, for which the growth inhibition is 83% (active).
Under `Cc1c2ccccc2c(C)c2c1cc(F)c1ccccc12` stands 96.1% (active); under `CC1=C(C(=O)Nc2ccccc2)C(c2cc(Cl)cc(Cl)c2)C(C(=O)Nc2ccccc2)=C(C)N1`, 87% (active).
Under `O=[N+]([O-])/C(Br)=C\c1ccc([N+](=O)[O-])cc1` stands 99.4% (active); under `CC1=CC(C)(C)Nc2cc(N)ccc21`, 50.5%.
Consider `Fc1ccc2nncc(SCc3ccccc3)c2c1`, for which the growth inhibition is 97.9% (active).
Under `CN(C)c1ccc(-c2c(C#N)c(-c3ccccc3)n(NS(=O)(=O)c3ccccc3)c(=O)c2C#N)cc1` stands 71% (active).
Under `Cc1cc(N2C(=O)CCSC2=S)ccc1Cl` stands 90.9% (active); under `C=C(c1ccccc1)[P+](c1ccccc1)(c1ccccc1)c1ccccc1`, 99.2% (active); under `Cc1cc(Br)c2ccccc2c1N`, 88.3% (active).
Under `CC1C[N+](C)(C)C(C)C(=O)C1(c1ccccc1)c1ccccc1` (stereo not given) stands 6.6%.
Turning to `CC(=O)N(C1=CC(=O)c2ccccc2C1=O)c1ccc(C)cc1`, the growth inhibition was 98.4% (active).
Under `CC(c1ccccc1)n1c2ccccc2c2c(N)ncnc21` (stereo not given) stands 78.4% (active); under `CC(=O)O/N=C1/CCC2C3CC=C4CC(OC(C)=O)CCC4(C)C3CCC12C` (stereo not given), 68.8%; under `c1cc(CCSSCCc2ccncc2)ccn1`, 27.5%.
Regarding `CC1=C(C(=O)Nc2cc(C)ccc2C)C(c2cccc([N+](=O)[O-])c2)C(C(=O)Nc2cc(C)ccc2C)=C(C)N1`, the growth inhibition is -12.3%.
Regarding `ClC1=CC(Cl)=C2N=C(C(Cl)(Cl)Cl)N=C3N=C(C(Cl)(Cl)Cl)N=C1N32`, the growth inhibition is 99.3% (active).
Under `C[n+]1c(-c2ccc(/C=N/Nc3n[nH]c(=S)n3/N=C/c3ccc(-c4cn5ccsc5[n+]4C)cc3)cc2)cn2ccsc21` stands 97.9% (active); under `CC1(C)OC(=O)C(=NNc2ccccc2[N+](=O)[O-])C(=O)O1`, -6.9%; under `CC(CCCOC(c1ccccc1)(c1ccccc1)c1ccccc1)OC(=O)Nc1ccccc1` (stereo not given), 83.9% (active).
Under `CCN(CC)c1ccc2nc3ccc(N(CC)CC)cc3[n+](-c3ccccc3)c2c1` stands 92.1% (active); under `CC1OC(C)C(O)C2=C1C(=O)c1ccccc1C2=O` (stereo not given), 91.9% (active); under `CCCCCCCCCCCCS(=O)(=O)CC(Br)C(=O)c1ccco1` (stereo not given), 94.2% (active).
Under `NC(=O)NOCC1NC(=O)NC1=O` (stereo not given) stands -4.95%; under `O=C(O)C1C(=O)OC2CCCCC21` (stereo not given), 3.25%.
On to `C=CCNC(=S)N/N=C(\CCC)c1ccccn1`, for which the growth inhibition was 99.3% (active).
Under `Nc1ccc2c(c1)S(=O)(=O)c1cc(N)ccc1-2` stands 41.4%; under `CN1C(=O)c2cccc3cc([N+](=O)[O-])cc(c23)C1=O`, 82.7% (active); under `C/C(=N\NC(=S)NC12CC3CC(CC(C3)C1)C2)c1ccccn1`, 97% (active).
